# CYP2C9 inhib: human CYP2C9 inhibition | P11712 | CYP2C9 Supersomes, luciferin-H conversion, luminescence | inhibition, % at 5 µM | hit rate 20% among 96,000;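 active = blocking of liver enzyme CYP2C9 beyond about 50% at 5 µM, limit read from the data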
# CYP2C19 activ: cytochrome P450 2C19 (human) activation. P33261. recombinant CYP2C19, luciferin-H EGE luminescence; active compounds read high; 0 = fully inhibited enzyme, 1 = untreated enzyme. activation factor at 5 µM. 96,000 tested, under 10 active;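 active = activation factor of at least 2 at 5 µM in the primary screen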;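 note: 0 = wells with 2.5 mM tranylcypromine and 1 = vehicle-only wells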
# Target sequence (P33261 whole entry, looked up): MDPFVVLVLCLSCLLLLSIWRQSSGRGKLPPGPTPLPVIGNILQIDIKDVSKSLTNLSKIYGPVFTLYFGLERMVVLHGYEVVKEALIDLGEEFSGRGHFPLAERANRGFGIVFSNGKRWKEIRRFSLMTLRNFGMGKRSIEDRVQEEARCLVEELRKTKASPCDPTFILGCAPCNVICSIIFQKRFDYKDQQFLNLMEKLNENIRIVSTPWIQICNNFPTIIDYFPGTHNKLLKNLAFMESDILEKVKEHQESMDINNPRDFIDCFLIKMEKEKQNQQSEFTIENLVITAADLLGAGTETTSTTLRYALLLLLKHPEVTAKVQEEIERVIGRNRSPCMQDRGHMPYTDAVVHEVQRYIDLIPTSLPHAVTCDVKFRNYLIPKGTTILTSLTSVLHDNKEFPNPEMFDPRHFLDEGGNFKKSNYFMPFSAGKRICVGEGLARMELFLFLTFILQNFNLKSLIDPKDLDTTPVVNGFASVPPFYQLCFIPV
# sEH inhibitor: inhibitors of human soluble epoxide hydrolase; recombinant human sEH enzymatic activity assay; AID 707; inhibition, % at 2 µM; hit rate 0.34% among 91,000; in the data active = inhibition above about 80%
# sEH act: activators of human soluble epoxide hydrolase. activation, % at 2 µM. AID 717. purified human sEH enzymatic activity, activator screen. hit rate 0.04% among 91,000; in the data active = activation above about 37%
# CYP2C19 inh: blocks human cytochrome P450 2C19; P33261; CYP2C19 Supersomes, luciferin-H EGE luminescence, 30 min; inhibition, % at 5 µM; hit rate 21% among 96,000; AID 778;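 active = CYP2C19 inhibition above a set limit at 5 µM in the primary screen, cut at about 50% in these data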;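 note: plate controls were negative control wells for no effect and 2.5 mM tranylcypromine positive control for full effect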
# CYP2C9 activ: increases human cytochrome P450 2C9 activity | P11712 | recombinant CYP2C9, luciferin-H conversion, luminescence; active compounds read high; factor 1 = untreated enzyme, 0 = blocked | activation factor at 5 µM | hit rate 1.4% among 96,000 | AID 1024;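 active = activation factor of 2 or more for CYP2C9 at a 5 µM dose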;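 note: 0 = sulfaphenazole-blocked wells and 1 = vehicle-only wells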
# Starred values were filed as active, the others as inactive; x = no result shown. Shown are actives, neighbours in structure and some others; about 27% of the full set was active somewhere.
SMILES,CYP2C9 inhib,CYP2C19 activ,sEH inhibitor,sEH act,CYP2C19 inh,CYP2C9 activ
COc1cccc(C(C(=O)NC2CCCCC2)N(C(=O)Cc2cccs2)c2ccc(-n3cnnn3)c(OC)c2)c1 (stereo unspecified),31,0.3,-1,4,65*,0.7
COc1ccc(CNC(=O)C2CCN(S(=O)(=O)c3ccc(-c4nn[nH]n4)cc3)CC2)cc1,65*,1.1,17,-19,-9,0.3
CCOc1ccc(/C(O)=C2\C(=O)C(=O)N(CCN(C)C)C2c2cc(OC)ccc2OC)cc1Cl (stereo unspecified),x,x,-16,20,x,x
Cc1ccc2c(c1)c1c(n2CC(O)Cn2c(C)nc3ccccc32)C(=O)CCC1 (stereo unspecified),86*,1,x,x,2,0.1
CCc1nnc(NC(=O)C2Cc3ccccc3CN2S(=O)(=O)c2cccs2)s1 (stereo unspecified),63*,0.4,8,-9,61*,0.4
Cc1ccc(-c2nnn(CC(=O)Nc3cccc4c3CCCC4)n2)o1,13,0.5,3,-3,52*,0.9
O=C(Nc1ccc(F)c(F)c1)NC1CCCCC1,46,0.9,90*,-90,14,0.5
COC(=O)c1[nH]c2ccccc2c1NC(=O)CN1CCN(c2cccc(OC)c2)C(C)C1 (stereo unspecified),35,0.8,2,-2,18,0.6
O=c1[nH]c(CSc2nnc(COc3ccccc3)n2-c2ccccc2)nc2ccccc12,90*,0.1,-3,4,85*,0.1
O=C(Nc1ccc(F)cc1F)N1CCN(c2ncccn2)CC1,14,0.3,x,x,70*,0.9
Cc1cc(Br)c(S(=O)(=O)NCCN2CCOCC2)cc1C,-14,0.6,x,x,41,1.1
Cc1ccc(C(=O)Nc2oc(-c3ccccc3)cc2C#N)cc1,2,0.9,7,-6,13,1
CN(Cc1ccccc1)c1nc2c(c(=O)[nH]c(=O)n2C)n1CCOc1ccccc1,54*,0.7,2,-5,34,0.5
CC1CCc2nc(NC(=O)c3ccco3)sc2C1 (stereo unspecified),56*,0.3,x,x,66*,0.4
COCCn1c(SCC(=O)Nc2ccc(S(=O)(=O)N(C)C)cc2)nc2ccccc21,-13,1.3,5,-5,-28,1.1
CCCNCC1COc2ccccc2O1 (stereo unspecified),-15,1.1,16,-14,-10,1.1
O=C(OCc1nc2ccccc2c(=O)[nH]1)c1cccs1,59*,0.4,-15,13,58*,0.4
Cc1cc(NC(=O)CCSc2nc(-c3ccco3)cc(C(F)(F)F)n2)n(-c2ccccc2)n1,x,x,6,-2,x,x
O=C(/C=C/c1ccc2c(c1)OCO2)Nc1nc(-c2ccccc2)cs1,74*,0.4,-13,13,59*,0.3
O=C(NCc1ccccn1)c1cc(-n2cnnc2)ccc1Cl,3,0.9,6,-1,10,1
COc1ccc(-c2cc(N)n(CCC#N)n2)c(OC)c1,-6,0.9,-2,3,12,1.1
Oc1ccccc1-c1nc(N2CCN(Cc3ccccc3)CC2)c2ccccc2n1,74*,0.3,x,x,65*,0.3
CCOC(=O)c1[nH]nc(-c2c(O)cc(C)cc2O)c1-c1csc(C)n1,11,0.8,-8,10,23,0.9
O=C(NCc1ccncc1)/C(=N/O)c1ccccc1,45,0.7,14,-14,33,0.6
C(=N\n1cnnc1)/c1cccn1-c1ccccc1,16,0.6,4,-4,37,0.8
SMILES,CYP2C9 inhib,CYP2C19 activ,sEH inhibitor,sEH act,CYP2C19 inh,CYP2C9 activ
Cc1cc(C)c2[nH]c(=O)c(C(c3nnnn3Cc3ccc4c(c3)OCO4)N3CCCCC3)cc2c1 (stereo unspecified),23,0.7,x,x,34,0.8
CCOC(=O)CSc1nnc(CSc2nc(C)cc(C)n2)n1Cc1ccco1,21,0.5,x,x,47,0.8
O=C(O)C1C2C=CC(C2)C1C(=O)NC1CCS(=O)(=O)C1 (stereo unspecified),3,0.9,-2,3,8,1
Cc1cccc(CC2CC(=O)N(c3ncccn3)C2=O)c1 (stereo unspecified),0,0.9,-12,16,7,1
Cc1ccc(N/C=C/C(=O)c2ccc(C)cc2)cc1,19,0.7,3,-4,30,0.8
Cc1nc(NCC2CCCO2)nc2c1C(=O)CC(C)(C)C2 (stereo unspecified),20,0.7,-10,9,27,0.8
CC(=O)N1CCN=C1SCc1ccc(Cl)cc1,32,0.6,x,x,40,0.7
O=C(Cn1cc(C(=O)COc2ccccc2)c2ccccc21)NCc1ccco1,78*,0.6,-3,3,39,0.2
O=C1N2CCSC2=NC1(Nc1nccs1)C(F)(F)F (stereo unspecified),-7,1.1,0,0,-7,1.1
Cc1coc2cc3oc(=O)c4c(c3cc12)CCC4,13,1,x,x,-3,0.9
CSc1ccccc1NC(=O)COc1ccc(S(=O)(=O)N2CCCC2)cc1,80*,0.9,4,-4,14,0.2
O=C(CCCN1CCOCC1)c1ccc2c(c1)OCCO2,5,0.9,8,-7,12,1
CCC(=O)N1CCN(c2ccccc2NC(=O)c2cccc(C)c2)CC1,71*,0.2,7,-4,77*,0.3
N#C/C(=C(\O)Cc1ccccc1)c1nc2ccccc2[nH]1,5,0.9,3,0,7,0.9
O=C(Nc1ccc(Oc2ccc(NC(=O)C3CCCO3)cc2)cc1)C1CCCO1 (stereo unspecified),54*,0.7,x,x,26,0.5
CCc1ccc(N2CC(C(=O)Nc3nnc(CC)s3)CC2=O)cc1 (stereo unspecified),26,1.2,-12,10,-18,0.7
COc1ccccc1-c1nnc2sc(COc3ccc(Cl)cc3)nn12,88*,0.2,-7,5,81*,0.1
CCn1c(-c2cccc(Br)c2)n[nH]c1=S,23,0.2,18,-14,76*,0.8
O=C(OCC#CCSc1nnc(-c2cccc3ccccc23)o1)c1ccco1,-107,1,20,-21,2,2.1*
O=S1(=O)NC(=NCc2ccccc2)c2ccccc21,5,0.4,-4,4,60*,0.9
O=C1C2C3C=CC(C3)C2C(=O)N1Cc1ccccc1 (stereo unspecified),19,0.2,11,-6,84*,0.8
CCOc1cc(-c2noc(N)c2C(=O)OC)cc(OCC)c1OCC,18,1,-24,20,3,0.8
CCN(CC)C(=O)CSc1nnc(-c2cccs2)n1Cc1ccco1,10,1,3,-4,-1,0.9
COc1ccccc1NC(=O)CNS(=O)(=O)c1ccccc1,-54,0,4,0,96*,1.5

# Screening results deposited in PubChem by several laboratories.
